# Experimental data published in PubChem BioAssay (NCI).
# This is part of a sample that, as a whole, favours compounds with a hit. Of some 83,000 tested, about 20% had one in any assay.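 Step 1: grow cells in 96-well plates. Step 2: add test compound at a single concentration. Step 3: incubate 48 h. Step 4: record percent growth.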 Unmarked numbers belong to inactive results. Active and inactive are the calls of the source. How the source made its calls: active means growth percent below 10; inactive means the rest.
# System: MDA-MB-468 breast
# Experiment: NCI-60 one-dose screen, 48 h (100 = growth as untreated, 0 = no growth, -100 = all killed)
# Details: 10 µM unless noted
row,SMILES,growth
1,O=C(Nc1ccccc1[N+](=O)[O-])c1ccc(Cl)c(Cl)c1,65.7%
2,O=S(=O)(N=C1C(Cl)=C(Cl)C(=NS(=O)(=O)c2ccccc2)C(Cl)=C1Cl)c1ccccc1,70.3%
3,COc1cc(C(=O)/C=C/c2cc(-c3ccc4c(c3)OCO4)n[nH]2)cc(OC)c1OC,29.1%
4,CCN(CC)CC[n+]1cc2cc(OC)c(OC)cc2c2ccc3cc4c(cc3c21)OCO4,-27% (active)
5,Cc1ccc(N=C=C(c2ccccc2)c2ccccc2)cc1,69.1%
6,CCSc1cnnc2ccccc12,105%
7,COc1ccc(-n2c(SCc3cc(OC)c(OC)c(OC)c3)nc3ccc(C)cc3c2=O)c(OC)c1,17.1%
8,CCCCC(CCCCCC(CCCC)NCc1ccc2c(c1)OCO2)NCc1ccc2c(c1)OCO2 (stereo not given),-90.7% (active)
9,Cc1cccc(NCc2cn(-c3ccc(C(=O)O)cc3)nc2-c2ccc(C(=O)O)cc2)n1,101%
10,O=C(/C=C(O)/C=C/c1cccc2[nH]ccc12)/C=C/c1cccc2[nH]ccc12,67.8%
11,CCCN1C2CCC1/C(=C\c1ccc(OC)cc1)C(=O)/C2=C/c1ccc(OC)cc1,55.9%
12,CS(=O)(=O)c1ccc(Cl)c([N+](=O)[O-])c1,103%
13,COc1ccc(C2SCC(=O)N2NC(=O)c2ccc(NC(=O)c3ccccn3)cc2)cc1OC (stereo not given),104%
14,CCc1nnc(NC(=O)c2nnn(-c3ccccc3)c2-c2ccco2)s1,95.9%
15,COc1ccc(/C=C/C(=O)c2c(C)nc3ccccc3c2/C=C/c2ccccc2)c(OC)c1,87%
16,CCOC(=O)C(=Cc1cccc(Br)c1)C(=O)OCC,31%
17,Nc1c(Br)cc2c(c1Br)Cc1cc([N+](=O)[O-])ccc1-2,-54.8% (active)
18,Cc1sc2c(c1C)c(=O)nc1c(-c3nc(-c4ccc(F)cc4)no3)n[nH]n12,110%
19,O=C(/C=C/c1cccc(Cl)c1)OCc1ccc2cc1OCC#C/C=C\C#CCO2,79.2%
20,O=C(NC1CCN(Cc2ccccc2)CC1)c1cc(-c2ccncc2)nc2ccc(Cl)cc12,12.8%

row,SMILES,growth
1,Nc1ccccc1NC(=O)c1ccc(CCCC(=O)Nc2ccc(C3CC3N)cc2)cc1 (stereo not given),-4.41% (active)
2,COC1CC2CCC(C)C(O)(O2)C(=O)C(=O)N2CCCCC2C(=O)OC(C(C)CC2CCC(O)C(OC)C2)CC(=O)C(C)C=C(C)C(O)C(OC)C(=O)C(C)CC(C)/C=C/C=C/C=C1C (stereo not given),23.3%
3,COc1ccc(C2=NN(c3nc(-c4ccc(OC)cc4)c(C#N)c(=O)n3C)C(=O)CC2)cc1,96.2%
4,COc1ccccc1-n1c(-c2ccc(O)cc2C)cn2c3c(=O)[nH]c(=O)n(C)c3nc12,88.6%
5,C=C=COc1cccc(/C(N)=N/C(N)=N/c2nc3ccccc3s2)c1,102%
6,Nc1cccc2cccc(O)c12,82.6%
7,Clc1ccc2c(OCCCN3CCOCC3)c3oc4ccccc4c3nc2c1,21.1%
8,NC1=NN=C(N)C1=Cc1cc2ccccc2n2nnnc12,94.8%
9,COc1ccc(C(C)=O)cc1S(=O)(=O)Nc1c(N)nc(SC)[nH]c1=O,97.6%
10,Cc1ccc(NSc2ccccc2[N+](=O)[O-])cc1,17.6%
11,COc1ccc(-c2nnc(-c3ccc4c(c3)nc(-c3ccncc3)n4C3CCCCC3)o2)cc1,75.2%
12,CN(C)c1ncnc2c1ccn2C1OC(CO)C(O)C1O (stereo not given),-64.3% (active)
13,COc1ccccc1/C=C/C=N/NC1=NC2C(S1)N(C)C(=O)N2C (stereo not given),-5.34% (active)
14,CC(=O)n1c2ccccc2c2ccccc21,105%
15,CCn1cc(C(=O)O)c(=O)c2cc(F)c(N3CCN(S(=O)(=O)c4cccc5ccccc45)CC3)cc21,4.79% (active)
16,N/C(=N\c1nc2c(Cl)cccc2s1)C(Cl)(Cl)Cl,22.6%
17,Cc1cnc(C(=O)Nc2nc3ccc(S(=O)(=O)Nc4ccc(C5(C(F)(F)F)CC5)cc4)cc3[nH]2)cn1,-26.2% (active)
18,COc1cc(OC)c(S(N)(=O)=O)cc1C(=O)/C=C/c1ccc(C)cc1,-36.2% (active)
19,COc1cc2c(c(OC)c1OC)-c1ccc(NNC(=S)N(Cc3cccc(C[N+](Cc4cccc(CNC56CC7CC(CC(C7)C5)C6)c4)(Cc4cccc(CNC56CC7CC(CC(C7)C5)C6)c4)Cc4cccc(CN(C(=S)NNc5ccc6c(cc5=O)[C@@H](NC(C)=O)CCc5cc(OC)c(OC)c(OC)c5-6)C56CC7CC(CC(C7)C5)C6)c4)c3)C34CC5CC(CC(C5)C3)C4)c(=O)cc1[C@@H](NC(C)=O)CC2 (stereo not given in full),-52.7% (active)
20,O=C(Oc1cccc2ccccc12)Oc1cccc2ccccc12,117%
